# KCNQ2 enhance = enhances the rat KCNQ2 potassium channel; CHO-K1 KCNQ2, FluxOR thallium flux fluorescence; stronger effect = higher value; B-score at 10 µM; 0.54% of 310,000 active;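 active = fluorescence ratio B-score at least 3 SD of library B-scores, with initial fluorescence B-score within 3 of them, cut at about 5.3 in these data; same plate scores as AID 2156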;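 note: B-score of peak minus minimum over baseline fluorescence ratio after K+ and Tl+ stimulus; positive B-score means potentiation of KCNQ2 with more thallium influx and brighter signal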
# KCNQ2 block = KCNQ2 (rat) channel inhibition | O88943 | CHO-K1 KCNQ2, FluxOR thallium flux, 20 min; stronger effect = lower value | B-score at 10 µM | 1.1% of 310,000 active;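 active = fluorescence ratio B-score at most minus 3 library SDs, with starting brightness B-score within 2 library SDs, cut at about -5.5 in these data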
# KCNQ2 inh conf = confirmation of rat KCNQ2 potassium channel inhibitors. shares compounds with KCNQ2 block. KCNQ2-expressing cells, thallium flux, inhibition; stronger effect = lower value. activity change, negative = inhibition, % at 10 µM. 57% of 1,000 active;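 note: 0% = vehicle wells and values are ratio percent relative to vehicle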
# KCNQ1 spec = human KCNQ1 activity in KCNQ2 inhibitor specificity screen | shares compounds with KCNQ2 block | 15% of 1,000 active | KCNQ1-expressing cells, FluxOR thallium flux fluorescence; stronger effect = lower value | activity change, negative = inhibition, % at 10 µM;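 active = activity change at least 3 SD of negative controls below their mean in both duplicate wells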;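 note: CHO cells stably transfected with KCNQ1 and depolarized by potassium stimulus; peak minus minimum fluorescence over baseline after thallium addition; 0% = vehicle negative control and -100% = blank without thallium stimulus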
# CHO parental ctr = counter-screen for KCNQ2 inhibitors: effect in parental CHO cells | shares compounds with KCNQ2 block | thallium flux counter-screen; stronger effect = lower value | activity change, % at 10 µM | 14% of 1,000 active | AID 493029;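 note: 0% = vehicle negative controls with stimulus buffer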
# KCNQ2 patch conf = blocks rat KCNQ2 current in automated patch clamp. AID 588531. 49% of 550 active. KCNQ2-expressing cells. calls only at 10 µM. shares compounds with KCNQ2 block
# * hit, by the source's call; i = inactive; · = no result shown; + = active, no number. The list is not random: actives were taken first. Their share in the collection is about 1.6%. Unless noted, the rule behind the calls is not given here.
SMILES,KCNQ2 enhance,KCNQ2 block,KCNQ2 inh conf,KCNQ1 spec,CHO parental ctr,others
O=C(C[n+]1ccc(/C=N/O)cc1)N1CCCCC1,·,i,·,·,·,
Cc1ccc(NC(=O)c2cccs2)cc1,0.09,i,·,·,·,
O=C(NCC(c1cccs1)N1CCOCC1)c1ccc(Cl)s1 (stereo not given),-9.7,-9.7*,i,i,i,
CCOc1ccc(NC(=S)N2CCN(S(C)(=O)=O)CC2)cc1,0.86,i,·,·,·,
Nc1nc(SCC(=O)NC2CCCCC2)n[nH]1,0.81,i,·,·,·,
Cn1cnnc1SCCC(=O)Nc1ccc(Cl)cc1,0.87,i,·,·,·,
Cc1cccc(C)c1NC(=O)NC1(C(=O)NCC2CCCO2)CCCCC1 (stereo not given),·,i,·,·,·,
Cc1ccc(CNS(=O)(=O)c2ccc(C(C)(C)C)cc2)n1C,-7.1,-7.1*,·,i,i,KCNQ2 patch conf=+
COc1ccc(-c2cc(C(=O)N3CCOCC3)c3cc(C)ccc3n2)cc1,-7.2,-7.2*,-31%*,i,i,KCNQ2 patch conf=+
CCOC(=O)c1cnc2ccc(C(=O)OC)cc2c1NCCc1ccc(OC)c(OC)c1,·,i,·,·,·,
CC1CC(C)CN(C(=O)C2CCN(S(=O)(=O)c3ccc4c(c3)CC(C)N4C(=O)C3CC3)CC2)C1 (stereo not given),·,i,·,·,·,
COC(=O)c1ccc(N2CCCCC2)c(N)c1,·,i,·,·,·,
Cc1ccc(C(=O)N(Cc2ccccc2)C(C)(C)C)cc1C,·,i,·,·,·,
CC(Cc1ccccc1)NC(=O)CCCN1C(=O)c2ccccc2C1=O (stereo not given),1,i,·,·,·,
CC(NC(=O)C1CCC1)c1ccc(Br)cc1 (stereo not given),0.98,i,·,·,·,
Cc1ccc2oc(C(=O)N3CCC(O)(c4ccccc4)CC3)c(C)c2c1,0.49,i,·,·,·,
O=Nc1c(O)n(Cc2c(Cl)cccc2Cl)c2ccccc12,0.3,i,·,·,·,
COC(=O)c1cc(S(=O)(=O)NC2CCC(C)CC2)cn1C (stereo not given),·,i,·,·,·,
CC12CCC(C(=O)Nc3ccc(Cl)cc3)([C@H](Br)C1=O)C2(C)C (stereo not given in full),·,i,·,·,·,
OCC1(CCc2ccccc2)CCCN(CCCC(F)(F)F)C1 (stereo not given),·,i,·,·,·,
COc1ccc(CCC(=O)N/N=C/c2ccc3c(c2)OCO3)cc1,0.02,i,·,·,·,
COc1ccc(CN2CCNC(=O)C2CC(=O)NCC2CCOCC2)c(F)c1 (stereo not given),·,i,·,·,·,
O=C(COC(=O)c1ccccc1NCCO)NCCc1ccccc1,1.1,i,·,·,·,
O=C(OCc1ccccc1Cl)c1ccccc1C(=O)c1ccccc1,-8.3,-8.3*,-36%*,-36%*,-34%*,KCNQ2 patch conf=i
CC(=O)c1cccc(NC(=O)c2ccccc2N(Cc2ccccc2)S(C)(=O)=O)c1,·,i,·,·,·,
SMILES,KCNQ2 enhance,KCNQ2 block,KCNQ2 inh conf,KCNQ1 spec,CHO parental ctr,others
COc1ccc(Cl)cc1C(=O)NC(=S)Nc1ccccc1N1CCOCC1,-12,-12*,-28%*,i,i,KCNQ2 patch conf=+
COc1cc(C)nc(OCCNC(=O)COc2ccc(Cl)cc2C)n1,-7.5,-7.5*,i,i,i,
NC(=O)CSc1nnc(-c2ccccn2)n1Cc1ccco1,·,i,·,·,·,
COc1ccc(CNC(=O)CN(Cc2ccc(C)cc2)S(=O)(=O)c2ccc(Cl)cc2)cc1,-6.7,-6.7*,i,i,i,
C=C(C)c1cccc(C(C)(C)NC(=O)N(Cc2ccccc2)Cc2ccco2)c1,-8.7,-8.7*,-23%*,i,i,KCNQ2 patch conf=i
CC(NS(=O)(=O)c1ccccc1)C(c1cccs1)N1CCOCC1 (stereo not given),·,i,·,·,·,
CN(C(=O)COn1nnc2ccc(S(=O)(=O)N3CCOCC3)cc21)c1ccccc1,0.23,i,·,·,·,
O=C(COc1ccc(Cl)cc1)N(Cc1ccccc1)c1ccccn1,-9.1,-9.1*,i,i,i,
CCN(CC)CCC(=O)c1ccc(F)cc1,-9,-9*,-36%*,i,i,KCNQ2 patch conf=i
O=C(c1cc2ccccc2o1)N(Cc1ccco1)Cc1cccs1,-12,-12*,-41%*,-40%*,-32%*,KCNQ2 patch conf=i

# Source: PubChem BioAssay (Johns Hopkins Ion Channel Center)
